FBPA Giardia inh = blocks Giardia fructose-bisphosphate aldolase activity | purified Giardia FBPA | Potency, µM (doses to about 59.6 µM), for inactives: at the highest dose activity, negative = inhibition, hits mostly inhibitors | actives 0.71% (n = 290,000); note: potency is the fitted concentration of half-maximal effect; % is set by controls: 0 for no effect and ±100 for the full control effect; nearly all actives have a fitted effect of over 55% in size
Target sequence (A8B2U2 whole entry, looked up): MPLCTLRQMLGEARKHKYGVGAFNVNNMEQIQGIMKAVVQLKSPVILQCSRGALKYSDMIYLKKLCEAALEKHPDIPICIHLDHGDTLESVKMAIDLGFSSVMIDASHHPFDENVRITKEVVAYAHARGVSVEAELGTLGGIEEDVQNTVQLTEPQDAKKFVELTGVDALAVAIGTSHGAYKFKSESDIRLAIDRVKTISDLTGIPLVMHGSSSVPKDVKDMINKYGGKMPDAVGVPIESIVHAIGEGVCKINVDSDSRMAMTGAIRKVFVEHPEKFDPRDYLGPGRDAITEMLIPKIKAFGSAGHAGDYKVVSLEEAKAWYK
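40 nM FBPA preincubated 10 min at RT with compound (up to 57.5 uM final), then substrate plus GAPDH/TPI/NAD/arsenate coupling and diaphorase/resazurin added. Fluorescence read after 20 min at RT, 525/598 nm.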
Shiga toxin inh = blocks Shiga toxin action in Vero cells; inhibition, % at 38.7 µM; actives 9.2% (n = 290,000); AID 2315; Vero cells, Shiga toxin protein synthesis inhibition reporter; in the data active = inhibition mostly above about 28%, no sharp cut-off; inactive = mostly below about 43%; note: 0% is about no effect
TbPYK inhibitor = inhibitors of Trypanosoma brucei pyruvate kinase; Q57TT1; TbPYK enzyme, Kinase-Glo Plus ATP luminescence, 45 min; Potency, µM (titrated, usually from 76.8 µM), for the others: top-dose activity, negative = inhibition, actives largely listed as inhibitors; actives 0.12% (n = 410,000); AID 624173; note: potency is the fitted concentration of half-maximal effect; % is set by controls: 0 for no effect and ±100 for the full control effect; nearly all actives have a fitted effect of over 50% in size
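Luminescent Kinase-Glo Plus end-point after 45 min room-temperature reaction of T. brucei pyruvate kinase started with 130 uM ADP (final). Buffer TEA 50 mM pH 7.2 with KCl, MgCl2, BSA, Tween-20; titration-based qHTS with fitted concentration-effect curves.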
RE007 growth inh = less growth of the S. pombe RE007 Vpr strain; S. pombe RE007 Vpr strain, BacTiter-Glo ATP luminescence, 24 h; Potency, µM (doses to about 92.2 µM), without a hit: at the highest dose activity change, negative = less growth, hits mostly inhibitors; actives 0.21% (n = 360,000); AID 651644; active = well fitted falling curve with a large enough effect; inconclusive = small, poorly fitted or top-dose-only effect; inactive = no such curve, though single readings can be large or run the other way; note: potency is the fitted concentration of half-maximal effect; % is set by controls: 0 for no effect and ±100 for the full control effect; nearly all actives have a fitted effect of over 50% in size
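Fission yeast RE007 carrying one integrated HIV-1 vpr copy, seeded at OD 0.01 in PMG+AL medium with 23 nL pinned compound. Grown 24 h at 30 degrees; viability read by BacTiter-Glo luminescence after 5 min.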
LmPK inh = LmPK (Leishmania mexicana) enzyme inhibition. purified LmPK, Kinase-Glo ATP luminescence, 1 h. Potency, µM (series often up to 57.5 µM), for the others: top-dose activity change, negative = inhibition, usual class: inhibitors. AID 1721. actives 0.37% (n = 290,000). Q27686; note: potency is the fitted concentration of half-maximal effect; % is set by controls: 0 for no effect and ±100 for the full control effect
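Pyruvate kinase activity monitored as ATP production (luciferase luminescence). Conditions: 0.1 nM enzyme, 0.5 mM PEP, 0.1 mM ADP, 1 h, RT; normalized against uninhibited and no-enzyme wells.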
Cycloheximide cs = counter-screen hit for Shiga toxin inhibitors, cycloheximide. cell reporter, cycloheximide protein synthesis inhibition counterscreen. max response, %. actives 12% (n = 300,000). AID 2314; in the data active = max response mostly above about 13%, no sharp cut-off; inactive = mostly below about 14%; note: read at 38.3 µM for the half of the compounds with a filed dose; 0% is about no effect
* = called active by the depositor; i = inactive; ? = inconclusive; / = not tested or not shown; [ ] = dose if it differs, or a comment. The sample as a whole holds a higher share of hits than the screen did. Unless noted, calls come from the whole dose curve; as a rule, active = well fitted curve in the direction sought with a large enough effect; inconclusive = small, poorly fitted or top-dose-only effect, or another doubt; inactive = no such curve, though single readings can be large; an effect the other way counts as inactive or inconclusive.

SMILES | FBPA Giardia inh | Shiga toxin inh | TbPYK inhibitor | RE007 growth inh | LmPK inh | Cycloheximide cs
COc1ccc(NC(=O)C2CCCN(S(=O)(=O)c3ccc4c(c3)CCCC(=O)N4)C2)cc1OC (configuration not stated) | / | / | 0% | / | / | /
CCOC(=O)c1c(NC(=O)c2ccn(CC)n2)sc2c1CCC2 | 0% | -5 | -1% | -5% | 0% | -8
Fc1ccccc1OCCSc1nnnn1-c1ccccc1 | -11% | 84* | -2% | -18% | 11% | 47*
COc1ccc(N/C=C/C(=O)C(F)(F)F)cc1 | -12% | -58 | -4% | / | 4% | 15
CCC(=O)N=c1sc2ccccc2n1-c1ccccc1 | -1% | 30 | 3% | 0% | -2% | -2
COc1ccc(C(=O)O/N=C(/c2ccccc2)c2ccncc2)cc1 | -3% | 61* | -2% | -7% | -5% | 42*
CC(O)CN1CC(O)=C(c2nc3ccccc3s2)C1=N (configuration not stated) | 2% | 21 | -9% | -2% | 9% | 17*
Cc1cc(C)cc(N(C)S(=O)(=O)c2nnc(NC(=O)COc3ccc(Cl)cc3)s2)c1 | / | / | -8% | / | / | /
CCCOc1ccccc1/C=C(\C#N)C(=O)Nc1cccnc1 | -1% | 78* | -15% | -14% | -22% | 34*
Cc1cc(F)ccc1NC(=O)CCc1ccc(S(=O)(=O)N2CCOCC2)cc1 | / | / | 2% | 11% | / | /
Cc1cc(C)c2c(N)c(C(=O)C(C)(C)C)sc2n1 | 6% | -12 | -2% | -4% | -1% | -1
COc1ccc(C2=NN(S(C)(=O)=O)C(c3cccs3)C2)cc1 (configuration not stated) | -2% | 60* | -1% | 5% | ? | 41*
O=C1C(C=NCCCN2CCOCC2)=C(O)c2ccccc21 | -1% | 59* | -7% | -2% | 0% | 27*
Clc1ccc(COn2nnc3ccccc32)c(Cl)c1 | -3% | 109* | 3% | -20% | -3% | 44*
O=C(Nc1nc2ccccc2[nH]1)c1ccccc1O | 8% | 97* | 4% | 6% | -12% | 37*
COc1ccc(CNc2nc(-c3ccccc3)nn2C(=O)c2cccs2)cc1 | 3% | -6 | -6% | 12% | 1% | -10
Cc1ccccc1NC(=S)NNC(=O)c1csc2c1CCC(C)C2 (configuration not stated) | 17% | 78* | -1% | -23% | -7% | 35*
Cn1c(CSc2nc3ccccc3s2)n[nH]c1=S | 8% | 18 | ? | -5% | -6% | 15*
COc1ccccc1-c1nnc(C2CCN(S(=O)(=O)c3ccccc3)CC2)o1 | / | / | -12% | / | / | /
Cc1ccc(NS(=O)(=O)c2ccc3c(c2)CCCN3C(=O)C2CCC2)c(C)c1 | / | / | -2% | / | / | /
O=C(N/N=C/c1ccc([N+](=O)[O-])o1)c1ccc2c(c1)OCO2 | -8% | 9 | -3% | 10% | 1% | 9
O=C1C2CC=CCC2C(=O)N1Cc1ccccc1 (configuration not stated) | 7% | 4 | -1% | 6% | 4% | -3
COc1ccc(OC)c(-c2nnc3n(Cc4ccc(C)cc4)c(=O)c4ccccc4n23)c1 | / | / | -8% | / | / | /
CN1C(=O)c2ccccc2Sc2ccc(NC(=O)c3ccccc3F)cc21 | / | / | -5% | / | / | /
Nc1cccc(N=[N+]([O-])c2cccc(N)c2)c1 | / | / | 2% | -6% | / | /
SMILES | FBPA Giardia inh | Shiga toxin inh | TbPYK inhibitor | RE007 growth inh | LmPK inh | Cycloheximide cs
COc1ccc(-c2nc3ccccc3c(=O)o2)cc1OC | -3% | -5 | -2% | -20% | -2% | 4
Cc1nc(N)sc1N=Nc1ccc(F)cc1 | -4% | 62* | -7% | 13% | -1% | 49*
COC(=O)c1scc(-c2ccc(C)cc2)c1S(=O)(=O)N1CCN(c2cccc(Cl)c2)CC1 | / | / | -6% | / | / | /
CCN(CC)S(=O)(=O)c1cccc(C(=O)N/N=C/c2cccc(O)c2O)c1 | ? | 77* | -11% | -17% | -2% | 53*
N#C/C(=N\Nc1ccc(F)cc1)C(=N)N1CCCCCC1 | -13% | 58* | 1% | -12% | -1% | 27*
COC(=O)CCC(=O)COc1ccccc1C#N | 6% | 62* | 7% | -9% | 1% | 27*
